Key:
Format in all cases: functional
[1] = molecular target: Solute carrier family 2, facilitated glucose transporter member 1 (Homo sapiens) (UniProt P11166); assay: ST_JUDE_LEISH: Cytotoxicity at 2uM final concentration against transgenic Leishmania Mexicana promastigotes LmGLUT1 that are glucose transport deficient and complemented with the human glucose transporter GLUT1. Activity is measured by DNA content using SYBR green in vitro
[2] = molecular target: Hexose transporter 1 (Plasmodium falciparum) (UniProt O97467); assay: ST_JUDE_LEISH: Cytotoxicity at 2uM final concentration against transgenic Leishmania Mexicana promastigotes LmPfHT that are glucose transport deficient and complemented with the Plasmodium falciparum hexose transporter. Activity is measured by DNA content using SYBR green in vitro
[3] = molecular target: Glucose transporter (Leishmania mexicana) (UniProt O61059); assay: ST_JUDE_LEISH: Cytotoxicity at 2uM final concentration against transgenic Leishmania Mexicana promastigotes LmGT2 that are glucose transport deficient and complemented with the L. Mexicana glucose transporter 2. Activity is measured by DNA content using SYBR green in vitro

Solute carrier family 2, facilitated glucose transporter member 1 (Homo sapiens), sequence (P11166 whole entry): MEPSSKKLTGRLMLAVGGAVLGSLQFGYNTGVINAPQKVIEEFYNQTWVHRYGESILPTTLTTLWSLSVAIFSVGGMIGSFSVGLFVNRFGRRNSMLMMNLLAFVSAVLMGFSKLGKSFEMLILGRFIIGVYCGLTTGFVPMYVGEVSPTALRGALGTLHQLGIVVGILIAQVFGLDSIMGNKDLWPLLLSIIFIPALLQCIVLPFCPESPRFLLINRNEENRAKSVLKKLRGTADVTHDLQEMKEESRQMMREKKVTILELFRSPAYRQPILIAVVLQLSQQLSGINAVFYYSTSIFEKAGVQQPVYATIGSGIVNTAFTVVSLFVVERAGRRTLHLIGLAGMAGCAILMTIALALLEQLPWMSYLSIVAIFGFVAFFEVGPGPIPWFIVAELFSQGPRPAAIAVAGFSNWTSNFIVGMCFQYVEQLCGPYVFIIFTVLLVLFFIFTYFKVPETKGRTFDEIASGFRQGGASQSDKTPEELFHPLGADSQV

With `Cc1cccc2nc(-c3cccc(-c4ccc(NC(=O)COc5ccccc5C(N)=O)cc4)c3)[nH]c12` as the compound, how does the inhibition [1] read?
Its inhibition is 4.4%.

What about the inhibition [2] of the same compound?
Its inhibition is 4.11%.

What about the inhibition [3] of the same compound?
The inhibition was 5.02%.

What does the source list for `COc1ccc(/C=C/C(=O)Nc2ccc(-c3ccncc3)cc2)cc1CCCN(C)C`?
inhibition [1]: 6.87%; inhibition [2]: 5.55%; inhibition [3]: 6.94%

Which inhibition [1] does the source give for `COc1cc(N(C)Cc2cnc3nc(N)nc(N)c3n2)cc(OC)c1OC` here?
The inhibition was 4.09%.

What about the inhibition [2] of the same compound?
Its inhibition is 3.84%.

And the inhibition [3]?
Its inhibition is 3.15%.

With `Cc1cc(N(C)C)nc(Nc2ccc(NC(=O)COc3ccccc3)cc2)n1` as the compound, how does the inhibition [1] read?
The inhibition was 2.72%.

What about the inhibition [2] of the same compound?
The inhibition was 7.92%.

And the inhibition [3]?
Its inhibition is -2.15%.

With `Cc1cccc2nc(-c3ccc(-c4cccc(NC(=O)Nc5ccsc5)c4)cc3)[nH]c12` as the compound, how does the inhibition [1] read?
The inhibition was 1.48%.

And the inhibition [2]?
The inhibition was 0.08%.

What about the inhibition [3] of the same compound?
The inhibition was -1.47%.

Which results are given for `CCN(CCCN1CCCCC1)c1cc(C)nc(Nc2cc(C(F)(F)F)ccc2C)n1`?
inhibition [1]: -1.35%; inhibition [2]: 0.37%; inhibition [3]: 0%

How did the inhibition [1] turn out when `Oc1cc2c(cc1CN1CCN(Cc3ccccc3F)CC1)CCC2` was run?
The inhibition was 1.19%.

And the inhibition [2]?
The inhibition was -1.37%.

And the inhibition [3]?
The inhibition was 2.62%.

`O=C(NC1CCN(Cc2ccccc2)CC1)c1cccc(Nc2nc(-c3ccccc3)cs2)c1` was tested. Which inhibition [1] did it give?
The inhibition was 9.1%.

What about the inhibition [2] of the same compound?
The inhibition was 8.88%.

And the inhibition [3]?
The inhibition was 2.09%.

`CC(C)NCc1cc(Nc2ccnc3cc(Cl)ccc23)ccc1O` was tested. Which inhibition [1] did it give?
The inhibition was 0.05%.

And the inhibition [2]?
The inhibition was 1.48%.

What about the inhibition [3] of the same compound?
The inhibition was 1.69%.

Which results are given for `OCCN1CCN(Cc2cccc(-c3ccc(-c4nc5cc(C(F)(F)F)ccc5[nH]4)s3)c2)CC1`?
inhibition [1]: 2.38%; inhibition [2]: -3.19%; inhibition [3]: 0.82%

How did the inhibition [1] turn out when `FC(F)(F)c1ccc2[nH]c(-c3ccc(-c4cccc(CNCc5cnn(-c6ccccc6)n5)c4)cc3)nc2c1` was run?
The inhibition was 2.04%.

And the inhibition [2]?
Its inhibition is 1.86%.

What about the inhibition [3] of the same compound?
The inhibition was -0.02%.

Which results are given for `O=C1c2ccccc2C(=O)N1c1ccc(S(=O)(=O)N2CCOCC2)cc1`?
inhibition [1]: 8.7%; inhibition [2]: 6.66%; inhibition [3]: 8.08%

What does the source list for `CN1CCN(c2cc3c(cc2Cl)CCN3C(=O)Cc2ccc(Cl)c(NC(=O)Nc3cccc(C#N)c3)c2)CC1`?
inhibition [1]: -0.57%; inhibition [2]: -0.51%; inhibition [3]: -0.22%

Which results are given for `CC1CN(c2cnn(Cc3cccc(NC(=O)Nc4cccc(C(F)(F)F)c4)c3)c(=O)c2Cl)CC(C)N1` (centres undefined)?
inhibition [1]: 10.7%; inhibition [2]: 8.17%; inhibition [3]: 7.73%

With `COc1ccc2nccc([C@@H](O)CN3CCC(NCc4nc5cc(F)ccc5o4)CC3)c2c1` as the compound, how does the inhibition [1] read?
The inhibition was 8.07%.

What about the inhibition [2] of the same compound?
The inhibition was 6.24%.

What about the inhibition [3] of the same compound?
Its inhibition is 1.01%.

For `CC(CCc1ccccc1)NCC(O)c1cccc(C(F)(F)F)c1` (centres undefined), which inhibition [1] is on record?
The inhibition was 5.1%.

And the inhibition [2]?
The inhibition was 5.17%.

And the inhibition [3]?
Its inhibition is 3.76%.

Which inhibition [1] does the source give for `CCc1nonc1NC(=O)c1oc2c(C)c(C)ccc2c1C` here?
Its inhibition is 7.09%.

What about the inhibition [2] of the same compound?
Its inhibition is 5.3%.

And the inhibition [3]?
Its inhibition is 7.88%.

What does the source list for `O=C(Nc1cccc(-c2cccc(-c3nc4cc(F)ccc4[nH]3)c2)c1)c1c[nH]cn1`?
inhibition [1]: -0.8%; inhibition [2]: -0.5%; inhibition [3]: -1.75%

What does the source list for `Cc1[nH]c(C)c(-c2ccc(OCc3ccc(OC(F)(F)F)cc3)nc2)c(=O)c1Br`?
inhibition [1]: 8.89%; inhibition [2]: 13.8%; inhibition [3]: 3.44%

Which inhibition [1] does the source give for `CC(C)CNC(=O)c1cncc(-c2ccc(CNC3Cc4ccccc4C3)cc2)c1` here?
Its inhibition is -0.34%.

What about the inhibition [2] of the same compound?
Its inhibition is 1.58%.

What about the inhibition [3] of the same compound?
The inhibition was -0.51%.

For `N#Cc1cccc(NC(=O)Nc2cccc(-c3ccc(-c4nc5cc(C(F)(F)F)ccc5[nH]4)cc3)c2)c1`, which inhibition [1] is on record?
Its inhibition is 2.29%.

What about the inhibition [2] of the same compound?
The inhibition was 2.13%.

And the inhibition [3]?
Its inhibition is -7.53%.

With `Cc1cccc(C)c1C1CCN(C2CCC(NC(=O)/C=C/c3ccccc3)CC2)CC1` (centres undefined) as the compound, how does the inhibition [1] read?
The inhibition was 5.77%.

And the inhibition [2]?
The inhibition was 5.67%.

And the inhibition [3]?
Its inhibition is 5.46%.

Which inhibition [1] does the source give for `Fc1ccc2[nH]c(-c3cccc(-c4ccc(CN5CCN(CCN6CCOCC6)CC5)cc4)c3)nc2c1` here?
Its inhibition is 1.26%.

What about the inhibition [2] of the same compound?
The inhibition was 1.68%.

What about the inhibition [3] of the same compound?
The inhibition was 1.79%.

Which results are given for `Cc1cc(N(C)CCCN(C)C)nc(Nc2ccc(Cl)cc2)n1`?
inhibition [1]: -1.04%; inhibition [2]: 1.73%; inhibition [3]: -0.32%

For `c1cc(CNCCc2ccncc2)cc(-c2csc(-c3nc4ccccc4[nH]3)c2)c1`, which inhibition [1] is on record?
Its inhibition is 0.51%.

And the inhibition [2]?
The inhibition was -1.59%.

And the inhibition [3]?
Its inhibition is 1.05%.

With `CCNS(=O)(=O)c1ccc(Oc2ccc([N+](=O)[O-])cc2)cc1` as the compound, how does the inhibition [1] read?
The inhibition was 0.11%.

What about the inhibition [2] of the same compound?
The inhibition was -1.31%.

And the inhibition [3]?
Its inhibition is -1.68%.

What does the source list for `CCCN(Cc1nnc(-c2ccco2)o1)C(=O)C1CCCN(C(=O)c2ccc(Cl)cc2)C1` (centres undefined)?
inhibition [1]: 1.85%; inhibition [2]: 0.73%; inhibition [3]: -0.96%

How did the inhibition [1] turn out when `CN1CCN(c2cc(-c3cccc(C(F)(F)F)c3)nc(-c3ccncc3)n2)CC1` was run?
The inhibition was 2.69%.

What about the inhibition [2] of the same compound?
The inhibition was 4.44%.

What about the inhibition [3] of the same compound?
Its inhibition is -2.16%.

`C[C@@H](Oc1cc(-n2cnc3ccc(NC(=O)CCN4CCCCC4)cc32)sc1C(N)=O)c1ccccc1Cl` was tested. Which inhibition [1] did it give?
Its inhibition is 8.99%.

What about the inhibition [2] of the same compound?
The inhibition was 5.72%.

What about the inhibition [3] of the same compound?
Its inhibition is -0.04%.

Which inhibition [1] does the source give for `COc1ccccc1CNc1ccnc(N2CC(Oc3ccc(F)cc3)C2)n1` here?
Its inhibition is -2.09%.

What about the inhibition [2] of the same compound?
Its inhibition is 0.57%.

What about the inhibition [3] of the same compound?
Its inhibition is -2.53%.

For `CN1CCC(C(=O)Nc2cccc(-c3ccc(-c4nc5cc(C(F)(F)F)ccc5[nH]4)s3)c2)CC1`, which inhibition [1] is on record?
Its inhibition is 9.29%.

And the inhibition [2]?
Its inhibition is 10%.

What about the inhibition [3] of the same compound?
Its inhibition is 6.1%.

Which inhibition [1] does the source give for `Cc1nc(N)nc(N)c1-c1ccc(Br)c([N+](=O)[O-])c1` here?
The inhibition was 1.12%.

And the inhibition [2]?
The inhibition was 2.99%.

And the inhibition [3]?
The inhibition was 2.4%.

What does the source list for `O=C(/C=C/c1ccc(Cl)c(Cl)c1)NCCCCCN1CCC(NC(=S)Nc2cccc(Cl)c2)CC1`?
inhibition [1]: 2.06%; inhibition [2]: 0.6%; inhibition [3]: -0.54%
